These results are taken from PubChem BioAssay.

Test [1] in a line: HepG2 liver cancer cell viability effects, profiling panel, resazurin fluorescence, 24 h, PK04 Diversity Set (AID 1172). Note: test concentration not given here. The conditions noted are these: higher = more signal. Background: The colour change of resazurin is a common sign of viable cells or microbes.
Test [2] can be described thus: basal S. cerevisiae growth modulation, no modifier, primary screen, OD600, strain BY4716, 24 h, basal condition (AID 1173). The conditions noted are these: OD600, 24 h, higher = more signal, called active from +8 up or from −8 down.
Test [3] in a line: MM1S myeloma cell viability, profiling panel, resazurin fluorescence, basal, 24 h, PK04 Diversity Set (AID 1174). Note: test concentration not given here. The conditions noted are these: higher = more signal, called active from +8 up or from −8 down.
The target of test [4] is Dihydroorotate dehydrogenase (quinone), mitochondrial (Plasmodium falciparum (isolate 3D7)) (UniProt Q08210). Description: PfDHODH enzyme inhibitors, primary screen, biochemical, C-terminal His tag, absorbance 600 nm (AID 1175).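 Note: recombinant parasite enzyme with a five histidine tag at its C terminus; test concentration not given here.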 The conditions noted are these: DCIP absorbance 600 nm, higher = more signal, called active from +8 up or from −8 down.
Dihydroorotate dehydrogenase (quinone), mitochondrial (Plasmodium falciparum (isolate 3D7)), sequence (Q08210 whole entry, looked up): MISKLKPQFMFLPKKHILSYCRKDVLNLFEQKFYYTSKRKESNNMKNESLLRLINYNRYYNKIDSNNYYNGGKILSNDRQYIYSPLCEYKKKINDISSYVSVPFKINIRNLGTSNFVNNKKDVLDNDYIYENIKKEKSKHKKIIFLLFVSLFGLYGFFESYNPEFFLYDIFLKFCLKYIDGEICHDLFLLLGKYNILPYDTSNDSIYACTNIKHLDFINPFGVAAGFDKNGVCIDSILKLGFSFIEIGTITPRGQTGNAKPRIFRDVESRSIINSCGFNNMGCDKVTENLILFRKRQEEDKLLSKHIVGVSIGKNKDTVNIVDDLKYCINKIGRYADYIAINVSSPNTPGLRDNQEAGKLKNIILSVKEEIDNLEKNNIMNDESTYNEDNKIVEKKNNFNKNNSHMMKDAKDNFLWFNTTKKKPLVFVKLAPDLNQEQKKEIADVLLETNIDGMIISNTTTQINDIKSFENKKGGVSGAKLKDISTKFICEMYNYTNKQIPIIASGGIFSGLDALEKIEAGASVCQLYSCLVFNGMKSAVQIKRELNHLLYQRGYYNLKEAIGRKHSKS
The nature of test [5]: P. aeruginosa biofilm formation inhibitors, primary screen, strain PAO1, LB-PBS medium, absorbance 600 nm (AID 1176). Note: test concentration not given here. The following applies: P. aeruginosa PAO1 growth/biofilm, A600, 12 h; higher = more signal.
Test [6] can be described thus: S. cerevisiae RM11-1a growth modifiers, primary screen, strain RM11-1a, OD600, basal, 24 h (AID 1177).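 Note: cultures grown under basal conditions with no added stressor; test concentration not given here.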 The conditions noted are these: OD600, 24 h, higher = more signal, called active from +8 up or from −8 down.
Test [7] in a line: E. coli acrAB mutant growth effects, primary screen, E. coli filamentation inducers, strain DRC39, OD650, 24 h (AID 1178).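 Note: growth measured as culture turbidity by optical density at 650 nm; test concentration not given here.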 The conditions noted are these: higher = more signal, called active from +8 up or from −8 down.
Test [8] can be described thus: E. coli acrAB mutant growth effects, primary screen, E. coli filamentation inducers, strain DRC39, OD650, 48 h (AID 1179).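 Note: screen aims at cell division blockers that make cells filament.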 The conditions noted are these: E. coli DRC39 delta-acrAB growth, higher = more signal, called active from +8 up or from −8 down.
Test [9] can be described thus: RPMI8226 myeloma cell viability, profiling panel, resazurin fluorescence, basal, 24 h, PK04 Diversity Set (AID 1180).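 Note: RPMI8826 multiple myeloma cell line at 5000 cells per well; test concentration not given here.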 The conditions noted are these: higher = more signal.
The target of test [10] is E3 ubiquitin-protein ligase XIAP (Homo sapiens) (UniProt P98170). Briefly: XIAP binders, primary screen, biophysical, small-molecule microarray, fluorescence 635 nm (AID 1181).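 Note: score merges 667 nm emission and signal to noise over triplicate slides.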 The following applies: small-molecule microarray binding, higher = more signal.
E3 ubiquitin-protein ligase XIAP (Homo sapiens), sequence (P98170 whole entry, looked up): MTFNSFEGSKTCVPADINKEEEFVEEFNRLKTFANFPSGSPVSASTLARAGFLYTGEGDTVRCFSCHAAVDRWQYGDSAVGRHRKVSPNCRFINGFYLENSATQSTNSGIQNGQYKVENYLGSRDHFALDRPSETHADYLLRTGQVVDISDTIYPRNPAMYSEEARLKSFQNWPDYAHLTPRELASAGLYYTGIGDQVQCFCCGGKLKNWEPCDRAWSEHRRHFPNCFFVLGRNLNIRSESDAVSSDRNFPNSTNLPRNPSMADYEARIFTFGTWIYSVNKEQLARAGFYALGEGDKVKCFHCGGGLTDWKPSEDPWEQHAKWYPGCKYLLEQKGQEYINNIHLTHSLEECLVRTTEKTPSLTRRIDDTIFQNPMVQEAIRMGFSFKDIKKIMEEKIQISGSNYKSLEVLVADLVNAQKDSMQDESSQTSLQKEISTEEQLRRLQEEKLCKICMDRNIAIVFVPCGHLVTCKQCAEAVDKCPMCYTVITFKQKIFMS

Active and inactive are the calls of the source. Unless noted, the rule behind the calls is not given here.

For `C=CCC(OC(C)=O)[C@@H]1[C@@H](N(Cc2ccc(-c3cccc(C(F)(F)F)c3)o2)C(=O)c2cccc3ccccc23)c2cc(OCCCO)ccc2N1C(=O)Cc1ccc2ccccc2c1` (stereo not given in full), the z-score is -0.496 in test [1]; -0.721 (inactive) in [2]; -0.291 (inactive) in test [3]; -0.935 (inactive) in test [5]; -0.0974 (inactive) in [6]; 0.525 (inactive) in test [7]. Further, the z-score in [8] was 0.235 (inactive); in [9], -0.638. In addition, the composite z-score is 0.22 (inactive) in test [4] and -0.242 in test [10].

Consider `COc1cc(OC)c(C(O)C2C=CC3C(=O)NC(=O)C3N2Nc2ccccn2)cc1Br` (stereo not given), for which the z-score is -0.455 in test [1]; -0.991 (inactive) in [2]; -0.597 (inactive) in test [3]; 1.19 (inactive) in [5]; 0.666 (inactive) in test [6]; -0.0857 (inactive) in test [7]. The z-score in test [8] was -0.512 (inactive); in test [9] it was -0.195. The results for the composite z-score in test [4] and in test [10] were 0.412 (inactive) and -0.0525, respectively.

Take `CCN(CC)c1ccc(N2CC=CC34O[C@@H]5/C=C\CCC(C)OC(=O)C5[C@H]3C(=O)N(CCCCCO)[C@@H]4C2=O)cc1` (stereo not given in full): the z-score is 0.18 in [1]; -0.596 (inactive) in [2]; 0.603 (inactive) in [3]; -0.469 (inactive) in [5]; -0.147 (inactive) in test [6]; 0.95 (inactive) in test [7]. In addition, the z-score in test [8] is 1.1 (inactive); in test [9], 0.802. The composite z-score is 0.513 (inactive) in [4] and -0.161 in test [10].

Consider `CCOC(=O)C[C@H]1[C@H](OC(=O)c2ccc(-c3ccccc3)cc2)[C@@H](NC(=O)c2ccccc2)c2cc(OCCCO)ccc2N1C(=O)Cc1ccc(OC)cc1`, for which the z-score was -0.161 in test [1]; 0.742 (inactive) in test [2]; 0.393 (inactive) in test [3]; 0.845 (inactive) in test [5]; 1.47 (inactive) in test [6]; 0.835 (inactive) in [7]. For the same compound, the values for the z-score in [8] and in [9] were 0.451 (inactive) and -0.041, respectively. Moreover, the composite z-score was 0.593 (inactive) in test [4] and -0.0936 in test [10].

`CC(C)CNC(=O)[C@@]1(Cc2ccccc2I)c2ccccc2C(=O)N(Cc2ccccc2C(F)(F)F)[C@H]1c1ccc(CO)cc1`: the z-score in test [1] is -0.165; in [2], 0.428 (inactive); in test [3], -0.0663 (inactive); in test [5], -0.0528 (inactive); in test [6], 0.0567 (inactive); in test [7] it was -0.188 (inactive). In addition, the z-score in [8] was 0.588 (inactive); in test [9], -0.0359. The composite z-score in test [4] is 0.366 (inactive); in test [10] it was -0.271.

For `O=C(O)[C@@]1(CCS(=O)(=O)c2ccccc2)N=C(c2ccc(OCCCO)cc2)O[C@H]1c1ccccc1`, the z-score in [1] was 0.489; in [2], -1.11 (inactive); in [3], 0.409 (inactive); in test [5] it was -1.27 (inactive); in test [6], -0.357 (inactive); in test [7], 0.28 (inactive). The z-score in [8] was -0.275 (inactive); in [9], 1.26. Moreover, the composite z-score is -0.0555 (inactive) in test [4] and 0.0952 in [10].

For `COC(=O)[C@@]1(Cc2ccccc2)[C@H]2c3cc(C(=O)N4CCCC4)n(Cc4c(CO)[nH]cc(C)c4=O)c3C[C@H]2CN1C(=O)c1ccccc1`, the z-score in test [1] was -0.789; in test [2], 1.01 (inactive); in test [3], -0.74 (inactive); in [5], 0.287 (inactive); in test [6] it was 0.624 (inactive); in test [7], -0.384 (inactive). The z-score in test [8] was 0.156 (inactive); in test [9] it was -0.467. In addition, the results for the composite z-score in test [4] and in [10] were 0.255 (inactive) and 0.406, respectively.

Turning to `O=C1OCCC=C[C@H]2OC34C=CCN(c5ccc(Cl)cc5)C(=O)[C@H]3N(CCCO)C(=O)[C@@H]4C12` (stereo not given in full), the z-score in test [1] was -0.281; in test [2], -0.757 (inactive); in [3], 0.357 (inactive); in test [5] it was 0.248 (inactive); in test [6], -0.163 (inactive); in test [7] it was 0.881 (inactive). For the same compound, the z-score in [8] is 0.415 (inactive); in test [9], -0.658. For the same compound, the composite z-score in test [4] is -0.792 (inactive); in test [10] it was -0.0826.

On to `COCCOC(=O)N1C(=O)[C@@]2(c3cc(C#CC4=CCCCC4)ccc31)[C@H](C(N)=O)[C@H]1C(=O)O[C@H](c3ccccc3)[C@H](c3ccccc3)N1[C@@H]2c1ccc(O)cc1`, for which the z-score in test [1] was -0.495; in test [2] it was -0.268 (inactive); in test [3] it was -2.03 (inactive); in test [5], 1.37 (inactive); in test [6], -1.07 (inactive); in [7], 0.273 (inactive). Besides, the z-score in [8] was 1.03 (inactive); in test [9] it was -4.15. Also, the composite z-score in test [4] is -1.37 (inactive); in test [10], -0.223.

As for `O=C(O)[C@H]1C[C@H]2C(=O)N3CCC[C@H]3C(=O)N2[C@H]1c1ccc(O)cc1`, the z-score in test [1] was 0.684; in test [2], -0.171 (inactive); in [3], 1.1 (inactive); in [5] it was 0.0778 (inactive); in test [6] it was 0.208 (inactive); in [7], 0.408 (inactive). For the same compound, the z-score is 0.715 (inactive) in test [8] and 1.07 in [9]. Further, the composite z-score was -0.453 (inactive) in test [4] and 0.125 in test [10].

Turning to `C=CCN1C(=O)[C@]2(O[C@H](CCO)[C@@H]([Si](C)(C)c3ccc(OC)cc3)[C@@H]2C)c2cc(N(C=O)c3ccccc3)ccc21`, the z-score in test [1] was -6; in test [2], 1.14 (inactive); in test [3] it was -8.61 (active); in test [5], 0.0245 (inactive); in [6], 3.98 (inactive); in test [7], 1.72 (inactive). The z-score is 0.905 (inactive) in test [8] and -6.23 in test [9]. Moreover, the composite z-score in test [4] was 0.637 (inactive); in test [10], -0.0189.
